{"source": "PubChem BioAssay AID651692", "about": "(Broad Institute, 2012)", "note": "Entries with a potency or affinity are not part of this list. The source made the active and inactive calls.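 How the source made its calls: active means fitted half-maximal concentration for loss of cell signal no higher than twice the top valid tested concentration; inconclusive means flat curve at 30 to 70% inhibition, or poor fit; inactive means flat within 30%, signal rise, or potency above limit.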", "data": [{"test": "cytotoxicity toward MDA-MB-231 breast cancer cells – cell-based, CellTiter-Glo luminescence, cherry-pick, cytotoxicity control for RAD54 inhibitor project, dose response (AID 651692);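 further: more negative values mean stronger loss of viable cell signal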", "conditions": "MDA-MB-231 viability, 24 h; series mostly up to 26 µM", "values": [{"smiles": "c1ccc(-c2cc(NCCN3CCCCC3)c3ccccc3n2)cc1", "outcome": "inactive"}, {"smiles": "CCN(CC)CCCNC(=O)C1CCN(c2ncnc3c2sc2cccc(F)c23)CC1", "outcome": "inactive"}, {"smiles": "CCN1CCc2c(sc(NC(=O)c3ccc(S(=O)(=O)N4CCOCC4)cc3)c2C(=O)OC)C1", "outcome": "inactive"}, {"smiles": "Nc1cc2ccncc2c2ccccc12", "outcome": "inactive"}, {"smiles": "Cc1ccc(-c2nc(NCCCN(C)C)c3ccccc3n2)cc1", "outcome": "inactive"}, {"smiles": "Cc1c(C)n(CCN(C)C)c2ccc(C(=O)OCCN(C)C)cc12", "outcome": "inactive"}, {"smiles": "c1ccc2c(c1)oc1c(Nc3ccc(CN4CCOCC4)cc3)ncnc12", "outcome": "inactive"}, {"smiles": "Cc1ccc(-c2nc(C(=O)NCCCN(C)C)cc3c2[nH]c2ccccc23)cc1", "outcome": "inactive"}, {"smiles": "CCN1CCN(c2nc(N)c([N+](=O)[O-])c(Nc3cccc(C)c3)n2)CC1", "outcome": "inactive"}, {"smiles": "CCOc1cc2[nH]c(=S)n(Cc3ccc(C(=O)NCCCN(CC)CC)cc3)c(=O)c2cc1OCC", "outcome": "inactive"}, {"smiles": "CCN1CCN(CCCNC(=O)c2cc3c(=O)[nH]c4ccccc4c3s2)CC1", "outcome": "inactive"}, {"smiles": "COc1cccc2c1-c1c(O)cccc1C2=O", "outcome": "inactive"}, {"smiles": "COc1ccc(CCNC(=O)c2cc3c(=O)n4cccc(C)c4nc3n(CCCN3CCOCC3)c2=N)cc1", "outcome": "inactive"}, {"smiles": "Cc1cccc(-c2nc(NCCCN(C)C)c3ccccc3n2)c1", "outcome": "inactive"}, {"smiles": "COc1ccc(-c2nc(C(=O)NCCCN3CCOCC3)cc3c2[nH]c2ccccc23)cc1OC", "outcome": "inactive"}, {"smiles": "CN1CCN(c2nc(-c3ccncc3)nc3ccccc23)CC1", "outcome": "inactive"}, {"smiles": "O=C(COc1ccc2c(c1)oc(=O)c1ccccc12)NCCCN1CCOCC1", "outcome": "inactive"}, {"smiles": "COc1ccc(CCNc2c3ccccc3nc3ccccc23)cc1OC", "outcome": "inactive"}, {"smiles": "CCN(CC)CCN(C(=O)C1=COCCO1)c1nc2c(OC)ccc(OC)c2s1", "outcome": "inactive"}, {"smiles": "CCCCN(CC)CCNC(=O)c1cc2c(=O)n(C)c3ccccc3c2n1C", "outcome": "inactive"}, {"smiles": "CN1CCN(c2ncnc3c2[nH]c2ccc(F)cc23)CC1", "outcome": "inactive"}, {"smiles": "CN1CCN(c2nc(-c3cccc([N+](=O)[O-])c3)nc3ccccc23)CC1", "outcome": "inactive"}, {"smiles": "O=C(Nc1ccc(Nc2ccncc2)cc1)c1ccc(Nc2ccnc3ccc([N+](=O)[O-])cc23)cc1", "outcome": "inactive"}]}]}
